miR122 inh: raises miR-122 sensor activity in Huh7 cells; Huh7 psiCHECK-miR122 Renilla luciferase sensor, 48 h; activation, % at 12.5 µM; hit rate 0.14% among 340,000; AID 623901;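 active = mean activation of 30% or more, with every replicate also reaching 30%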;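 also: higher luciferase signal means stronger suppression of miR-122 activity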
Hits are given with their value; – = inactive. This excerpt belongs to a sample that is enriched for hits.

SMILES	miR122 inh
C[C@H]1CN([C@@H](C)CO)C(=O)c2cccc(NC(=O)c3ccncc3)c2O[C@@H]1CN(C)CC1CCCCC1	–
C[C@H]1CN([C@@H](C)CO)C(=O)c2cc(-c3cccnc3)cnc2O[C@H]1CN(C)S(C)(=O)=O	–
C[C@@H]1CN([C@H](C)CO)C(=O)c2cc(C#CCC3CCCC3)cnc2O[C@@H]1CN(C)Cc1ccccn1	–
CC(C)C#Cc1ccc2c(c1)O[C@H](CN(C)C(=O)CC1CC1)[C@H](C)CN([C@@H](C)CO)S2(=O)=O	–
COc1ccccc1C#Cc1ccc2c(c1)O[C@H](CN(C)Cc1cccnc1)[C@@H](C)CN([C@@H](C)CO)S2(=O)=O	40
COCC(=O)Nc1ccc2c(c1)OC[C@@H](C)N(C(C)=O)C[C@H](C)[C@H](OC)CN(C)C2=O	–
C[C@@H]1CN([C@@H](C)CO)C(=O)c2cc(NC(=O)CCC(F)(F)F)ccc2O[C@@H]1CN(C)C(=O)Nc1ccc2c(c1)OCO2	–
Cc1nnc(NC(=O)CSc2nc(C(C)C)nc3sc(C)c(C)c23)s1	55
C[C@@H]1CN([C@H](C)CO)C(=O)c2cc(-c3cccc(C#N)c3)cnc2O[C@H]1CN(C)C(=O)C1CCCCC1	–
CC(C)C#Cc1ccc2c(c1)O[C@H](CN(C)C(=O)c1ccccc1)[C@@H](C)CN([C@H](C)CO)S2(=O)=O	–
C[C@H]1CN([C@@H](C)CO)C(=O)Cc2cc(NC(=O)Nc3ccc(C(F)(F)F)cc3)ccc2O[C@H]1CN(C)S(=O)(=O)c1ccc(F)cc1	–
O=C(Cc1ccccc1)N1C[C@H]2[C@@H](c3ccccc31)[C@@H](CO)N2C(=O)C1CCCCC1	–
COc1cccc(C(=O)Nc2ccc3c(c2)C(=O)N(C)[C@@H]2CC[C@@H](CC(=O)N[C@H](C)c4ccccc4)O[C@@H]2CO3)c1	47
C[C@@H]1CN([C@H](C)CO)S(=O)(=O)c2ccc(-c3cccc(C(=O)N(C)C)c3)cc2O[C@@H]1CN(C)C(=O)Nc1ccccc1	–
COc1ccc(-c2ccc3c(c2)O[C@H](CN(C)C(=O)c2ccccc2F)[C@H](C)CN([C@H](C)CO)S3(=O)=O)cc1	–
FC(F)(F)c1cc(CCN2CCNC[C@@H]2CC2CCCCC2)cc(C(F)(F)F)c1	38
C[C@H](CO)N1C[C@H](C)[C@H](CN(C)Cc2ccc(C(=O)Nc3ccccc3N)cc2)Oc2ccc(NC(=O)C3CCCCC3)cc2CC1=O	–
CCCNC(=O)N(C)C[C@@H]1Oc2ncc(C#CCC(C)C)cc2C(=O)N([C@H](C)CO)C[C@H]1C	–
C[C@H](CO)N1C[C@H](C)[C@H](CN(C)C(=O)c2ccc(F)cc2)Oc2ncc(C3=CCCCC3)cc2C1=O	–
C[C@H](CO)N1C[C@H](C)[C@H](CN(C)C(=O)Nc2ccc(F)cc2)Oc2ncc(C#CCC3CCCC3)cc2C1=O	–
C[C@H]1CN([C@@H](C)CO)S(=O)(=O)c2ccc(-c3cccc(C#N)c3)cc2O[C@H]1CN(C)Cc1ccccn1	–
CN1C(=O)c2cc(NC(=O)c3cccc(C(F)(F)F)c3)ccc2OC[C@H]2O[C@H](CC(=O)NCCN3CCCC3)CC[C@H]21	65
COc1ccccc1-c1cnc2c(c1)C(=O)N([C@H](C)CO)C[C@H](C)[C@H](CN(C)C(=O)c1ccccc1)O2	–
CCC(=O)N(C)C[C@H]1Oc2ncc(C#CC3(O)CCCC3)cc2C(=O)N([C@@H](C)CO)C[C@H]1C	–
C[C@@H]1CN([C@@H](C)CO)S(=O)(=O)c2ccc(C#Cc3cccnc3)cc2O[C@H]1CN(C)CC1CCOCC1	–
SMILES	miR122 inh
C[C@H]1CN([C@@H](C)CO)C(=O)c2cc(/C=C/c3ccccc3)cnc2O[C@@H]1CN(C)S(=O)(=O)c1ccc(F)cc1	–
C[C@@H]1CN([C@@H](C)CO)C(=O)c2cc(C#CCc3ccccc3)cnc2O[C@@H]1CN(C)C(=O)C1CCCCC1	–
C[C@@H]1CN([C@H](C)CO)C(=O)c2cc(/C=C/c3ccccc3)cnc2O[C@@H]1CN(C)C(=O)C1CCOCC1	–
CCOC(=O)CSc1nc2ccccc2c(=O)n1CC1CCC(C(=O)NCc2ccco2)CC1 (configuration not stated)	–
CCCNC(=O)N1[C@H](CNC(=O)c2ccc(F)cc2)[C@H](c2ccccc2)[C@@H]1CO	42
C[C@@H]1CN([C@@H](C)CO)S(=O)(=O)c2ccc(C#C[C@@H](C)O)cc2O[C@@H]1CN(C)C	–
COc1ccc(OC)c(S(=O)(=O)Nc2ccc(C(C)=O)cc2)c1	–
CNC[C@H]1Oc2cc(C#Cc3cccc(F)c3)ccc2S(=O)(=O)N([C@@H](C)CO)C[C@H]1C	–
CC(=O)N(C)C[C@H]1Oc2cc(C#CC3(O)CCCC3)ccc2S(=O)(=O)N([C@@H](C)CO)C[C@H]1C	–
C[C@@H]1CN([C@H](C)CO)C(=O)Cc2cc(N(C)C)ccc2O[C@@H]1CN(C)Cc1ccc(C(=O)Nc2ccccc2N)cc1	–
COc1cccc(C#Cc2ccc3c(c2)O[C@@H](CN(C)S(=O)(=O)c2ccccc2F)[C@@H](C)CN([C@@H](C)CO)S3(=O)=O)c1	–
C/C=C/c1ccc2c(c1)O[C@H](CN(C)S(C)(=O)=O)[C@H](C)CN([C@H](C)CO)S2(=O)=O	–
OC(CNCCC1C=Nc2ccccc21)Cn1c2ccc(Cl)cc2c2cc(Cl)ccc21 (configuration not stated)	55
COc1ccc(NC(=O)Nc2ccc3c(c2)CC(=O)N([C@@H](C)CO)C[C@@H](C)[C@@H](CN(C)C(=O)NC(C)C)O3)cc1	–
COc1ccccc1-c1ccc2c(c1)O[C@@H](CN(C)C(=O)c1ccncc1)[C@H](C)CN([C@H](C)CO)S2(=O)=O	–
CC(C)C#Cc1ccc2c(c1)O[C@H](CN(C)Cc1ccncc1)[C@H](C)CN([C@H](C)CO)S2(=O)=O	–
C[C@H]1CN([C@@H](C)CO)C(=O)c2cc(/C=C/c3ccccc3)cnc2O[C@H]1CN(C)C(=O)C1CCOCC1	–
C[C@@H]1CN([C@H](C)CO)C(=O)c2cc(C#Cc3cccc(F)c3)cnc2O[C@@H]1CN(C)C(=O)C1CC1	–
COCC(=O)N(C)C[C@H]1Oc2cc(-c3cncnc3)ccc2S(=O)(=O)N([C@H](C)CO)C[C@H]1C	–
C[C@@H]1CN([C@@H](C)CO)C(=O)c2cccc(NS(=O)(=O)c3ccccc3)c2O[C@@H]1CN(C)Cc1ccc(C(=O)Nc2ccccc2N)cc1	–
CCCC#Cc1cnc2c(c1)C(=O)N([C@H](C)CO)C[C@H](C)[C@@H](CN(C)C(=O)C1CC1)O2	–
C[C@@H]1CN([C@H](C)CO)C(=O)c2cc(C#CC3(O)CCCC3)cnc2O[C@@H]1CN(C)C(=O)Cc1ccccc1	–
C[C@H](CO)N1C[C@H](C)[C@@H](CN(C)Cc2ccccc2C(=O)O)Oc2cc(-c3ccccc3)ccc2S1(=O)=O	–
CCc1nnc(SCC(=O)Nc2ccc(N3CCOCC3)cc2)o1	32
CC(C)C#Cc1ccc2c(c1)O[C@@H](CN(C)C(=O)NC(C)C)[C@@H](C)CN([C@H](C)CO)S2(=O)=O	–
SMILES	miR122 inh
C[C@H]1CN([C@@H](C)CO)C(=O)c2cc(-c3ccc(C#N)cc3)cnc2O[C@@H]1CN(C)CC1CCOCC1	–
C[C@@H]1CN([C@@H](C)CO)S(=O)(=O)c2ccc(C#C[C@@H](C)O)cc2O[C@@H]1CN(C)C(=O)c1ccncc1	–
C[C@H]1CN([C@@H](C)CO)S(=O)(=O)c2ccc(-c3ccccc3)cc2O[C@@H]1CN(C)Cc1cncnc1	–
C[C@@H]1CN([C@@H](C)CO)S(=O)(=O)c2ccc(-c3ccc(C(=O)N(C)C)cc3)cc2O[C@H]1CN(C)C	–
CC(C)C(=O)Nc1ccc2c(c1)C(=O)N(C)[C@@H]1CC[C@@H](CC(=O)N[C@H](C)c3ccccc3)O[C@@H]1CO2	70
CCC(=O)N1[C@H](CO)[C@H](c2ccccc2)[C@@H]1CN(CC)C(=O)c1cccc(F)c1	–
C[C@H](CO)N1C[C@H](C)[C@@H](CN(C)CC2CCOCC2)Oc2ncc(C#CCC3CCCC3)cc2C1=O	–

Screens (PubChem BioAssay)
